Screens from PubChem BioAssay.
KDM5B inh = blocks human KDM5B histone demethylase activity. KDM5B demethylase, FDH-coupled NADH fluorescence (FDH is formaldehyde dehydrogenase). AID 1347165. hit rate 2.6% among 220,000. Potency, µM (doses to about 57.7 µM), hits mostly inhibitors. Q9UGL1; active means well fitted inhibition curve with a large enough effect; further: 0% is about no effect; nearly all actives have a fitted effect of over 70% in size
Target sequence (Q9UGL1 whole entry, looked up): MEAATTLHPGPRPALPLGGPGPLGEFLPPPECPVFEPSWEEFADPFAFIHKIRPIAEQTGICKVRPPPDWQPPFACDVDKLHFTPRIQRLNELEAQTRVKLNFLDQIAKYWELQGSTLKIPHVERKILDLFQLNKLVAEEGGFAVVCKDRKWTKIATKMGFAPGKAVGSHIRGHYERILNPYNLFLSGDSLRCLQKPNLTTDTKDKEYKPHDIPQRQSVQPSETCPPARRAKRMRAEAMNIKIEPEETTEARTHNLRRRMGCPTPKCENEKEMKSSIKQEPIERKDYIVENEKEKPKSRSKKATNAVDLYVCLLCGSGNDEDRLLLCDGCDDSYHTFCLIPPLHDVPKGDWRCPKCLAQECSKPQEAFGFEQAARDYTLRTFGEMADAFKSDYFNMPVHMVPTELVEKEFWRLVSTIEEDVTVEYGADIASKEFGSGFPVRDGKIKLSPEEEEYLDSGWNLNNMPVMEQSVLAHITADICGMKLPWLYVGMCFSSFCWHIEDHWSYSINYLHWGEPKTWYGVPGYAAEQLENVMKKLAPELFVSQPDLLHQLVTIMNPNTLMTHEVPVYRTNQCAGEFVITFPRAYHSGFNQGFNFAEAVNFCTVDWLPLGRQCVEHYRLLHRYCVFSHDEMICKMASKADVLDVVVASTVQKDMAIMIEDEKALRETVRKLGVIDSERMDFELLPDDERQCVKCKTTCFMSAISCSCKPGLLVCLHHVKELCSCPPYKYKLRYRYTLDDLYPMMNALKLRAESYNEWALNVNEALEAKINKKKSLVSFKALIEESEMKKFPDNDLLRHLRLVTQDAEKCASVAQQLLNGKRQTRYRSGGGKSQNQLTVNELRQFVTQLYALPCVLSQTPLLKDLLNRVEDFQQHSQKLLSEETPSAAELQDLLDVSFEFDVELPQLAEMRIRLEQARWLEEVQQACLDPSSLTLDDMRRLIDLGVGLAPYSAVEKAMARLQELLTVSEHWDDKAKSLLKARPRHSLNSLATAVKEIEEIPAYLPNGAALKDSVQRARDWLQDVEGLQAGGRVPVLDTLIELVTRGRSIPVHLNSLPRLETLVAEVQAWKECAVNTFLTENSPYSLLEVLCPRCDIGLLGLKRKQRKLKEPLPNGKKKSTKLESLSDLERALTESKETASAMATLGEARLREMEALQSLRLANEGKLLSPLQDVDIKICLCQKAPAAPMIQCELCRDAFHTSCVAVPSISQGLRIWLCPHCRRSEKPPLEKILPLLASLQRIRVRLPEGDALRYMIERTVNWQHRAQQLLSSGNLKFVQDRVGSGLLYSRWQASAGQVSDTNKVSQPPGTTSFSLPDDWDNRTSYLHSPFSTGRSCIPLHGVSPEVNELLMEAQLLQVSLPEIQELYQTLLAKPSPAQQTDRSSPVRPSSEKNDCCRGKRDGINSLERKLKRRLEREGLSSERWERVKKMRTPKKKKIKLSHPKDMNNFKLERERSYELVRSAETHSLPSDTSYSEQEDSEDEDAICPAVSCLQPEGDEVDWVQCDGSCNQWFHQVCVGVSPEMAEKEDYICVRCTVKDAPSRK
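Measured: NADH fluorescence change, 30 min, RT. System: KDM5BΔAP 200 nM final, H3K4me3 peptide, α-KG, Fe(II), ascorbate, NAD⁺ plus FDH, pH 7.5 HEPES. Compounds: titrated, 10 min pre-incubation with enzyme.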
Numbers without * were called inactive; i = inactive. Only a selection was taken, and hits are over-represented in it overall. Potency means the concentration at half of the fitted maximal effect.

SMILES | KDM5B inh
COc1ccc(-c2noc(Nc3cc(C)ccc3OC)n2)cc1 | i
O=C(NC1CCCCCCC1)c1ccncc1 | i
O=C(Cc1cccc(C(F)(F)F)c1)N1CCCc2ncc(C(=O)N3CCCC[C@@H]3Cc3ccccc3)cc21 | i
COc1ccc(-c2nc(NCCN3CCCCC3C)c3ccccc3n2)cc1 (stereo not drawn) | i
COc1ncccc1-c1nc(-c2c(C)noc2C)cc2[nH]c(C)cc12 | i
Cc1nc(C(C)C)ncc1C(=O)N1CCC2(CCCN(C)C2=O)C1 (stereo not drawn) | i
O=C(NCc1nnc2cc(-c3nc(C4CC4)no3)ccn12)c1ccc2[nH]ccc2c1 | i
O=C(Nc1ccccc1)N[C@H]1C[C@H]2C(=O)NC[C@@H](CCC(=O)N3CCN(c4ccccc4)CC3)N2C1 | i
Cc1cc(C)cc(N(CCC#N)C(=O)COC(=O)c2csc(NCc3ccccc3)n2)c1 | i
COc1ccccc1-c1nc(C2CC(=O)N(C3CCCCC3)C2)no1 (stereo not drawn) | 20µM*
CN(C1CCOCC1)C1CCN(C(=O)c2cccnc2)CC1 | i
Cc1nn(CC(=O)N2CCCCCC2)c(=O)c2nc(-c3ccccc3)sc12 | 32µM*
COc1ccc(C/C(C#N)=C\Nc2cccc(C(F)(F)F)c2)cc1 | i
O=C1NCCCCCCN(Cc2ccncc2)[C@@H]2CN(S(=O)(=O)c3cccc(F)c3)CC[C@H]12 | i
CC(C)(CC(=O)O)CC(=O)N1Cc2[nH]cnc2C[C@H]1C(=O)N1CCCC1 | i
COc1ccc(NC(=O)C2(C)CCc3cnc(N4CCOCC4)nc32)cn1 (stereo not drawn) | 35µM*
Cc1ccc(CC(=O)NCCc2ccccn2)cc1 | i
CC(C)NC(=O)c1ccc2c(c1)C1(CCN(CC3CC3)C1)CN2Cc1ccccc1 (stereo not drawn) | 28µM*
O=c1c2nc(-c3cccc(O)c3)ccc2ncn1C1CC1 | i
Cc1ccc(C(=O)C(C)OC(=O)c2nn(C)c(=O)c3ccccc23)cc1C (stereo not drawn) | i
Cc1cc(C(C)(C)C)cc(C)c1CSC1=NCC(C)(C)CN1 | i
CC(C)N1C(=O)C(CC(=O)N(C)Cc2cccnc2)=C2CCCCC21 (stereo not drawn) | i
COC(=O)C1=C(C(=O)OC)SC(=C(Cl)C(=S)Sc2ccccc2)S1 | i
CCc1nn2c(-c3ccco3)ccnc2c1-c1ccccc1 | i
O=C(NCC(F)(F)F)C1CCCN(c2nc3ncccc3o2)C1 (stereo not drawn) | 22µM*
SMILES | KDM5B inh
NC(=O)c1cccc(OCc2coc(-c3cccc(F)c3)n2)c1 | i
O=C(Cc1ccc(F)cc1)N1CCn2c(nn(-c3ccc(F)cc3)c2=O)C1 | i
Cc1ccc(F)cc1NC(=O)CN1N=C(c2ccccc2)c2cc(Cl)ccc2S1(=O)=O | i
Cc1noc(C)c1-c1cc2c(c(-c3cccc(CO)c3)c1)C(=O)N(C)C2=O | i
O=c1cc(N2CCOCC2)oc2c(-c3cccnc3)nccc12 | 40µM*
CCOc1nnc(CN2CCN(c3cccc(F)c3C#N)CC2)s1 | i
Cc1ccc(C(C)NC(=O)CSc2nc(CN3CCOCC3)nc3ccccc23)cc1C (stereo not drawn) | i
COc1cccc(-c2cnc3[nH]cc(CC(N)=O)c3c2)c1 | 35µM*
Cc1ncoc1C(=O)N1CCCCCCn2c(nnc2-c2ccc(F)cc2)CC1 | i
COc1ccc(-c2nccn2CC(CO)Cc2ccsc2)cc1O (stereo not drawn) | i
Cc1oc2cc(OCC(=O)Nc3ccc(O)cc3)ccc2c(=O)c1-c1ccccc1 | i
N#Cc1ccc(C=Nc2ccc(OC(F)(F)C(F)F)c(N=Cc3ccc(C#N)cc3)c2)cc1 | i
Nc1cccc(-c2ccc(N3CCOCC3)nn2)c1 | i
O=C(NCc1nnc2n1C(C(=O)NCc1ccc(F)cc1)CC2)c1ccccc1 (stereo not drawn) | i
CCOC(=O)c1[nH]ncc1CN1CCOC(Cc2ccc(OC)cc2)C1 (stereo not drawn) | i
CC(OC(=O)c1cccc(S(=O)(=O)N2CCOCC2)c1)C(=O)c1c[nH]c2ccccc12 (stereo not drawn) | i
Cc1c(Cl)cccc1NC(=O)C(C)N1CCC(C(=O)NCc2ccccc2)CC1 (stereo not drawn) | i
CC(C)NC(=O)c1ccc2c(c1)N(C(=O)c1ccc(F)cc1)CC2 | i
O=C1Nc2ccc(Br)cc2C(=O)N2CC[C@H](NS(=O)(=O)c3cccs3)C[C@@H]12 | i
CN(C)c1cc(CNC(=O)/C=C/c2ccc(F)cc2)ccn1 | i
Cc1ccc(-c2ccc3nnc(CNC(=O)c4cc(F)ccc4F)n3n2)cc1 | 25µM*
COc1ccc(C(=O)NC2CCN(c3cc(-c4cccs4)[nH]n3)C2)cc1OC (stereo not drawn) | 11µM*
Cc1cccc([N+](=O)[O-])c1NC(=O)COc1ncnc2ccccc12 | i
COc1ccc(N2CC3(C2)CN(c2ccccc2)C(=O)O3)cc1OC | i
COc1ccc(C)cc1NC(=O)C(=O)NCCc1csc2nc(-c3ccccc3C)nn12 | i
SMILES | KDM5B inh
CC(C)c1ccc(C2C(c3ccccc3)=C(O)C(=O)N2Cc2ccccn2)cc1 (stereo not drawn) | i
Cc1oc2cc(OCC(=O)NC3(C)CCS(=O)(=O)C3)ccc2c(=O)c1Oc1ccccc1 (stereo not drawn) | i
CCC(CC)C(=O)Nc1ccc(OC)c2ncccc12 | i
CCCCOC(=O)c1ccc(NC(=O)COC(=O)c2ccc3nc(C)c(C)nc3c2)cc1 | i
Cc1cc(Br)ccc1NCC(=O)N(C1CCCCC1)C1CCS(=O)(=O)C1 (stereo not drawn) | i
O=C(NCc1nnc2cc(-c3nc(C4CC4)no3)ccn12)c1cccnc1 | 28µM*
COc1ccc(-c2cc(C(=O)NCc3c(C)cc(C)[nH]c3=O)c3c(c2)N(C(C)C)CCO3)cc1 | 32µM*
Cc1nn(CC(=O)N2CCN(c3ccc(Cl)cc3)CC2)c(=O)c2nc(C(C)C)sc12 | i
CN(CCNC(=O)CN1CC2CC(C1)[C@H]1CCCC(=O)N1C2)C1CCCCC1 (stereo partly drawn) | i
CNC(=O)c1ccc(NC(=O)c2cccc(N(C)C)c2)cc1 | i
COc1ccccc1NC(=O)C(CC(C)C)N1Cc2ccccc2C1=O (stereo not drawn) | i
CCN(CC)c1nc2ccccc2nc1C(=O)Nc1ccccc1Cl | i
Cc1ccc(C2CC(=O)CC(c3ccc(C)cc3C)S2)c(C)c1 (stereo not drawn) | i
CCc1nc2c(c(-c3ccc(Cl)cc3)n1)CCN(Cc1ccc(OC)cc1)CC2 | i
O=C(Cc1ccccn1)N1CCC(N2CCCCCC2=O)CC1 | i
CCNC(=O)N1CCC(Cc2ccc(C(=O)NCCN3CCCCC3)cc2)CC1 | i
Fc1ccccc1-c1noc(-c2nc(-c3ccc4c(c3)OCO4)no2)n1 | 25µM*
CC(C)c1noc(COc2ccc(C(N)=O)cc2)n1 | i
COC[C@H]1CCCN1Cc1nc(C2(O)CCN(CCC(C)C)CC2)cs1 | i
CCC(C)NC(=O)Cn1ccn2nc3c(c2c1=O)CCCC3 (stereo not drawn) | i
CNC(c1ccccc1)c1ccc(F)cc1 (stereo not drawn) | i
Clc1ccc(Nc2cnc3ccc(-c4ccccc4)nn23)nc1 | i
CC(NC(=O)COc1ccccc1)C(=O)N1CCN(c2ccccn2)CC1 (stereo not drawn) | 22µM*
CC(=O)NC1=NN(C(C)=O)C(c2cc(Br)ccc2OCc2ccc(C)cc2)S1 (stereo not drawn) | i
CC(C)CNc1ccc2c(n1)C(C)(C(=O)NC(C)C)CN(Cc1ccccc1)C2 (stereo not drawn) | i
O=C(NCc1cccnc1)c1cc(-c2ccccc2F)cc2c1OCCN2Cc1cccnc1 | 28µM*
Cc1cc(=O)n(CC(=O)Nc2ccc(N(C)C)cc2)c(-c2ccc(Cl)cc2)n1 | i
